ChEMBL document CHEMBL3988442, “University of Dundee, Small-Polar-MMV Screening Library” (2021)
Out of some 48,000 compounds screened, about 13,000 (27%) showed an effect of 50% or more. This is one part of the list.

System: Wolbachia pipientis
Assay: Anti-Wolbachia Cell-Based Screen
Type: functional
Set-up: scale not given: in the data most compounds retested in dose-response had high values
Conditions: 5 µM

SMILES | Percent Effect
CS(=O)(=O)CCS(=O)(=O)Cc1cc(Cl)c2c(c1)OCCCO2 | -7.786%
CCCC(C)C(=O)N1CCC(c2cc(N3CCOCC3)nc(C)n2)CC1 (stereo unspecified) | 8.426%
Cc1cn(CC(=O)NC2CCN(C(=O)C3CC3)CC2)c2ccccc12 | 4.79%
CN(Cc1cccnc1)C[C@@H]1OC[C@H]2CN(C(=O)C3CC3)CC[C@H]21.O=C(O)C(F)(F)F.O=C(O)C(F)(F)F | -11.76%
Cc1cccc(C(=O)NC(C(=O)NCc2ccc(O)nc2)C(C)C)c1 (stereo unspecified) | 103%
CCN1Cc2cc(F)ccc2N(CC(O)C(F)(F)F)CCC1=O (stereo unspecified) | 105.6%
CCc1cccc(OC2CN(C(=O)[C@@H](N)CCSC)C2)c1 | 3.54%
Cc1ccc(-c2cnn(CC(=O)NC(C)C)c2)cc1 | 96.48%
CCc1nnsc1C(=O)N1CCOC(c2nc(C)n[nH]2)C1 (stereo unspecified) | 12.72%
CCNc1ncc(C(=O)N2CCOC(CCCc3ccccc3)C2)cn1 (stereo unspecified) | 15.39%
N#Cc1ccc(CN2CCN(C(=O)CCn3cncn3)CC2)cc1 | -1.452%
Cc1ncc(CNC(=O)N(C)C2CCN(c3ccccc3)C2=O)s1 (stereo unspecified) | -4.731%
CCc1cnc(C)nc1NCCN1CCCCCC1 | -2.933%
CCN1CCC(NC(=O)CN2CCCC2Cn2cccn2)CC1 (stereo unspecified) | 18.69%
COc1ccc(-c2noc([C@@H]3C[C@@H](O)CN3C3CCCCC3)n2)cc1 | -13.77%
Cn1ccc(N2CCCC(NC(=O)c3ccsc3)C2=O)n1 (stereo unspecified) | -23.95%
COc1c(CNCc2ccc(C(=O)N(C)C(C)C)cc2)c(C)nn1C | 196.4%
CC(C)Cc1nnc(NCc2ccsc2)o1 | -5.765%
C[C@@H]1CN(C(=O)c2nc3sccn3c2-c2ncc[nH]2)C[C@H](C)O1 | 88.09%
COc1ccc(CN2C[C@@H]3CN(CCO)C[C@@H]3C2=O)cc1 | -4.847%
CS(=O)(=O)NCCCN1CCCCC1c1cc2ccccc2[nH]1 (stereo unspecified) | 5.136%
CC(C)c1nccn1C(C)C(=O)NC1CCN(S(C)(=O)=O)CC1 (stereo unspecified) | -4.449%
CCCc1noc(CCC(=O)Nc2cc(C(F)(F)F)c[nH]c2=O)n1 | -8.892%
O=C(NCc1cc[nH]n1)N1CCC(Oc2ccccc2Cl)CC1 | -25.2%
CN1CCCCC[C@@H]2[C@@H]1[C@H](c1ccccc1)CN2C(=O)c1cccnc1 | 98.96%
CC(=O)N1CCc2nc(-c3ccccc3)nc(NC(C)C)c2CC1 | 96.01%

SMILES | Percent Effect
CCOC(=O)c1sc2ccsc2c1CNC(=O)C(C)(C)C#N | 61.27%
CCCn1cc(C(=O)N2CCCC2(C)c2nc(C)cc(N)n2)cn1 (stereo unspecified) | 145.7%
Cc1cnn(CC2CCCN2C(=O)c2ccccc2-n2cccn2)c1 (stereo unspecified) | 86.06%
COCC(C)N1CCc2onc(-c3ccc(C(F)(F)F)cc3)c2C1 (stereo unspecified) | -24.24%
CSc1cc(CNC(=O)CCOc2ccccc2C)ccn1 | 2.605%
CCn1cc(C(=O)n2nc(C)cc2C)c(S(=O)(=O)N2CCCCC2)n1 | -19.19%
Cc1ccc(-c2nc(CCNC(=O)NC3CCN(C)CC3)co2)cc1 | -5.87%
Cc1cc(C(=O)N2C[C@@H]3[C@@H](CN(C)CCCn4cccn4)[C@@H]3C2)c(C)o1 | 2.079%
Cc1cccc(-c2c[nH]c(C3CCCN3C(=O)Cn3cc(C)cn3)n2)c1 (stereo unspecified) | -5.472%
Cc1ccc(CN2CCC3(CC(=O)N(c4cccc(F)c4)C3)C2)o1.O=C(O)C(F)(F)F (stereo unspecified) | 18.19%
CC(C(=O)O)N1CC2(CCC1=O)CCN(CCc1ccccc1)CC2 (stereo unspecified) | -3.737%
O=C(O)C(c1ccc(O)cc1)N1CCC(N2CCSCC2)CC1 (stereo unspecified) | 107.3%
CN(C)C(=O)Cc1ccc(NC(=O)NC2CCCC2)cc1 | 20.91%
Cc1ccc2cc(C3(O)CCN(C)CC3)ccc2n1 | -2.467%
N#Cc1cc2c(=O)n(CC(O)Cc3ccccc3)ccc2[nH]c1=O (stereo unspecified) | -6.856%
c1cnnc(N2CCCC(NCc3nc(C4CC4)no3)C2)c1 (stereo unspecified) | 9.898%
CN(C)CC(=O)N1CCC2(CC1)CN(Cc1cccnc1)C(=O)CO2 | 109.2%
CCCc1nc(C(=O)N2CCN(C(=O)OC)CC2)cs1 | -2.631%
CC(NCc1cccc(S(=O)(=O)N(C)C)c1)c1ccccn1 (stereo unspecified) | -1.385%
O=C(CNC(=O)Nc1c(F)cccc1Oc1ccccc1)NC1CC1 | -0.6876%
O=C1CCC2(CCCN(c3ncc(Cl)cc3F)C2)CN1CC1CC1 (stereo unspecified) | -9.557%
Cn1cc(CN2CCO[C@H]3C(Cn4cccn4)CC[C@@H]32)cn1 (stereo partly specified) | 5.846%
CNC(=O)CCOC(=O)c1cccc(-n2cccn2)c1 | -2.822%
CN(C)C(=O)CO[C@H]1CN(Cc2ccc(F)cc2)[C@@H]2CCCO[C@H]12.O=C(O)C(F)(F)F | -2.214%
CSc1ncccc1C(=O)NCc1ccc(CS(=O)(=O)NC(C)C)cc1 | 2.17%
